Assay outcomes: PubChem BioAssay, Sanford-Burnham Center for Chemical Genomics
TAG inh: triacylglycerol accumulation inhibition. H9c2 cells, Nile Red lipid (TAG) fluorescence; cells loaded with 200 µM oleic acid. inhibition, % at 12.5 µM. actives 0.66% (n = 230,000). AID 651582;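 active = pattern-corrected inhibition of lipid staining of at least 50% with the nuclear-stain viability signal not falling by more than 50%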
CRFR2-BP antag: antagonists of CRF-binding protein/CRF-R2 receptor complex. HEK293 CRF-R2/CRF-BP, CRF-induced calcium fluorescence. inhibition, % at 11.8 µM. actives 0.59% (n = 350,000). AID 588475;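 active = inhibition of the ligand-induced calcium signal above about 50% at the single tested concentration, limit read from the data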
CRFR2-BP ag: agonists of human CRF-binding protein/CRF-R2 receptor complex; HEK293 CRF-R2/CRF-BP, calcium dye fluorescence (FLIPR); percent of saturating CRF peptide response; activation, % at 13.2 µM; actives 0.46% (n = 350,000); AID 588473;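 active = activation of at least 50%, plus an integration ratio under a set limit after plate pattern correction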
iPSC survival up: enhancers of human iPSC single-cell survival; hiPSC single-cell survival, ATPlite luminescence; 100% = ROCK inhibitor wells, 0% = DMSO; survival enhancement, % at 20 µM; actives 0.044% (n = 360,000); in the data active = survival enhancement above about 18%;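 note: cells exposed to compounds for 16 hours before the ATP read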
Cardio protect: modulators protecting cardiomyocytes from myocardial damage | H9c2 cardiomyocytes, H2O2 injury protection, ATPLite, 2 h | actives 0.63% (n = 360,000) | protection from H2O2 cell death, % at 20 µM;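 active = compounds giving at least 50% protection of heart cells from peroxide-induced death in the single-dose screen, raw or plate-pattern-corrected value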
SKN-1 inh: inhibitors of C. elegans SKN-1 | C. elegans VP596 Pgst-4::GFP/RFP ratio, acrylamide-induced, 24 h | inhibition, % at 21.8 µM | actives 0.49% (n = 360,000);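 active = interference check ratio from 0.5 to 1.5 plus GFP to RFP signal ratio inhibition reaching or exceeding a fixed threshold, cut at about 30% in these data, passing the limit was not always enough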
Each line names hits and unclear results; the compound was inactive in the other large screens. Only some compounds are listed: those with a hit (about 2.5% of all), similar ones and a draw of the others.

CCOc1ccccc1NC(=O)Cn1c(=O)oc2cc(Cl)ccc21	SKN-1 inh 35.1 (no result: TAG inh)
Cn1c(=O)c2c(nc(NCCCO)n2C/C=C/c2ccccc2)n(C)c1=O	Cardio protect 62.5
CC(C)(C)c1ccc(C(=O)NCCC(=O)Nc2cc(Cl)ccc2N2CCOCC2)cc1	TAG inh 56.8
CN1/C(=C\C=C2/SC(=S)N(CC(=O)O)C2=O)C(C)(C)c2ccccc21	CRFR2-BP ag 263.1 (no result: TAG inh)
CC(=O)/C=C1\OCc2cc(OCc3ccccc3)ccc21	none (no result: TAG inh, CRFR2-BP antag, CRFR2-BP ag, iPSC survival up, Cardio protect)
Cc1ccc2c(nc3s/c(=C\c4ccc(-c5ccccc5C(=O)O)o4)c(=O)n32)c1C	CRFR2-BP ag 126 (no result: TAG inh)
S=C(Nc1ccccn1)c1ccccn1	SKN-1 inh 39.4
Cc1cccc(C)c1NC(=O)C1(C)CSCC(=O)N1CCc1c[nH]c2ccccc12 (stereo not drawn)	none (no result: TAG inh, CRFR2-BP antag, CRFR2-BP ag, iPSC survival up, Cardio protect)
CC(=O)CSc1nc2ccccc2s1	SKN-1 inh 34.2
CC[n+]1c(/C=C2\Sc3ccccc3N2C)ccc2cccc(C)c21	CRFR2-BP ag 124
O=C(COC(=O)c1ccc(S(=O)(=O)N2CCOCC2)cc1)Nc1ccccc1OC(F)F	none
CC(C)(C)OC(=O)NCc1ccc(NC(=O)c2nc[nH]c2C(=O)NCCCCCCNC(=O)c2[nH]cnc2C(=O)Nc2ccc(CNC(=O)OC(C)(C)C)cc2)cc1	Cardio protect 51
O=[N+]([O-])c1ccc(COc2ccc(CN3CCCCC3)cc2)cc1	SKN-1 inh 39.7
Cc1ccc(C(=O)NC2CC3CCC(C2)N3Cc2ccco2)cc1 (stereo not drawn)	none
COc1ccc(-c2cc(C(=O)O)nc3ccc4ccccc4c23)cc1OC	CRFR2-BP antag 58.0
CCOC(=O)C(=O)N(C)c1c(CC)nc2c(OCc3cccc(OC)c3)cccn12	none (no result: CRFR2-BP antag, CRFR2-BP ag)
COC(=O)c1c2c(nc3ccccc13)CCC2	SKN-1 inh 41
O=S(=O)(NCC[C@@H]1CC[C@H](NS(=O)(=O)c2cccc(F)c2)[C@@H](CO)O1)c1cccc(F)c1	none (no result: TAG inh, CRFR2-BP antag, CRFR2-BP ag, iPSC survival up, Cardio protect)
CCCCNC(=O)C1(C)CCN1C(=O)c1cc(-c2cccs2)oc1C (stereo not drawn)	none (no result: CRFR2-BP antag, CRFR2-BP ag)
CCOC(=O)C1CCN(C(=O)c2ccccc2NC(=O)c2ccc(Br)cc2)CC1	none (no result: TAG inh)
O=C(CC(c1ccccc1)c1ccccc1O)NCc1ccco1 (stereo not drawn)	none (no result: TAG inh)
CCCS(=O)(=O)NC(=O)C1(C)CCN(C(=O)c2ccccc2Br)C1 (stereo not drawn)	none (no result: CRFR2-BP antag, CRFR2-BP ag)
CS(=O)(=O)N1CCCCC1c1cc(C(=O)NCc2ccc(Cl)c(Cl)c2)no1 (stereo not drawn)	none (no result: CRFR2-BP antag, CRFR2-BP ag)
Nc1sc2c(c1C(=O)NCCc1ccccc1)CCCC2	none (no result: TAG inh, CRFR2-BP antag, CRFR2-BP ag, iPSC survival up, Cardio protect)
Cc1ccc(C(C)(C)C)c(SCC(=O)Nc2nnc(C)s2)c1	none (no result: TAG inh)
Cc1cccc(CSC(Nc2ccc(F)cc2)=C(C#N)C#N)c1	CRFR2-BP antag 67, CRFR2-BP ag 73 (no result: TAG inh)
CCOC(=O)C1=NN(C(=O)Cc2ccccc2)C(O)(c2ccc(Cl)cc2)C1 (stereo not drawn)	none (no result: TAG inh)
CCOC(=O)c1c(N)sc(C(=O)N2CCCCC2)c1C	CRFR2-BP antag 60.8
CCCCCc1cc(=O)oc2c(C(CCN3CCCCC3)c3cc(OC)c(OC)c(OC)c3)c(OC)cc(OC)c12 (stereo not drawn)	TAG inh 79.6
